Calls of active or inactive are those of the source. The calls were made as follows: active = hit-call score of the fitted dose curve at least 0.9, where 1 is the maximum; inactive = score below 0.9.

The test can be described thus: CCTE_Shafer_MEA_dev_burst_rate: CCTE's Neural Network Formation Assay for Burst Rate, Shafer Lab (AID 2284042). The procedure: CCTE_Shafer_MEA_dev assay is conducted using Axion Biosystems 48 well microelectrode array (MEA) plates and Maestro recording system. Each well of the MEA plate contains a grid of 16 microelectrodes embedded in the culture surface. Electrically active cells, such as neurons, can be cultured over the electrodes, and electrical activity in these cells can be recorded extracellularly. The spontaneous firing of neurons is captured from each electrode on a microsecond timescale providing both temporally and spatially precise data. […] The CCTE_Shafer_MEA_dev assay uses primary cultures of rat cortical neurons. Recordings are made on days post-plating 5, 7, 9 and 12. As these cultures mature over time, neural networks develop functional activity and form cohesive networks in which electrical activity can be highly coordinated. CCTE_Shafer_MEA_dev_burst_rate is 1 of 19 assay components of the CCTE_Shafer_MEA_dev assay. It measures the frequency of single-electrode bursts (temporally-clustered groups of action potential firing) as the total number of bursts divided by the length of the recording in a microelectrode array (MEA) using Axion Biosystems Maestro 768 channel amplifier with the AxIS adaptive spike detector. The mean bursting rate is averaged across the active electrodes to report a well-mean value. To collapse across multiple recordings made on days post-plating 5, 7, 9 and 12, the trapezoidal area-under-the-curve of the component is calculated.Data from the assay component CCTE_Shafer_MEA_dev_burst_rate was analyzed into 1 assay endpoint. This assay endpoint, CCTE_Shafer_MEA_dev_burst_rate, was analyzed in the negative analysis fitting direction relative to DMSO as the negative control and baseline of activity. Using a type of functional reporter, gain or loss-of-signal activity can be used to understand electrical activity.
On the day prior to culture, each well was coated thoroughly with 150 uL of 0.05% polyethyleneimine (PEI, Sigma Cat P3143) in 50 mM HEPES (Sigma Cat H7523) at a pH of 8. The plate was incubated at 37C for one hour. PEI was rinsed out with 500 uL of sterile water three times. Plates were stored at 4C until the day of culture. This culture was plated at a seeding density of 1.5 x 10^5 cells/well on a 48-well MEA plate, prepared as described above. Cells were administered via a 25 uL media/laminin ([…]; Sigma Cat L2020-1MG) drop directly onto the microelectrode array, as adding the cells with the laminin results in better attachment than pre-coating with laminin. After 2 hours, an additional 475 uL of cortical media was added and the cells returned to the incubator. Exposure starts at day 0 of plating and is continued over twelve days of network development until the experiment is terminated. Cells are fed with fresh medium on DIV 5 and 9, following the recordings on those days. The entire volume of media in the well is exchanged and any vehicle or compound treatment is renewed. Complete details are found in OP-NHEERL/ISTD/SBB/TJS/2015-03-r0 (available on request, email shafer.tim@epa.gov). Measurement of the electrical activity is non-invasive, and recordings can be made from the same plate over multiple different days of the culture. In cortical neurons, this allows for the measurement of extracellular action potentials over the period during which networks form in the MEA plate.
Regarding `Cc1ccc(S(=O)(=O)OCC(F)(F)C(F)(F)C(F)(F)C(F)(F)C(F)(F)C(F)F)cc1`, the compound was called inactive.

Consider `O=C(O)C=C(C(F)(F)F)C(F)(F)F`, for which the compound was called inactive.

For the compound `CC(CCl)OP(=O)(OC(C)CCl)OC(C)CCl` (stereo not drawn), the outcome was inactive.

Consider `OC[C@@H](O)[C@@H](O)[C@H](O)[C@@H](O)CO`, for which the compound was called inactive.

In the case of `FC(F)(F)C(F)(F)C(F)(F)C(F)(F)C(F)(F)CCI`, the outcome was inactive.

On to `FC(F)(F)C(F)(F)C(F)(F)C(F)(F)C(F)(F)C(F)(F)CC1CO1` (stereo not drawn), for which the compound was classed as inactive.

In the case of `O=C(O)C(F)(F)C(F)(F)C(F)(F)C(F)(F)C(F)(F)C(F)(F)C(F)(F)C(F)(F)C(F)(F)C(F)F`, the result was inactive.

Regarding `CC(C)(C)C(=O)CC(=O)C(F)(F)C(F)(F)C(F)(F)F`, the compound was called inactive.

`O=C(O)C(F)(F)C(F)(F)C(F)(F)C(F)(F)C(F)(F)C(F)(F)C(F)(F)C(F)(F)Cl`: the compound was called inactive.

For the compound `OCC(F)(F)C(F)(F)C(F)(F)C(F)(F)C(F)(F)C(F)F`, the call was inactive.

In the case of `C=CC(=O)OCC(F)(F)C(F)(F)C(F)(F)C(F)(F)COC(=O)C=C`, the concentration at half-maximal activity (AC50) was 4.18 µM (active).

For the compound `O=S(=O)(OCC(F)F)C(F)(F)F`, the outcome was inactive.

For the compound `O=S(=O)(OCCOC(F)(F)F)C(F)(F)F`, the call was inactive.

Regarding `OCCCC(F)(F)C(F)(F)C(F)(F)F`, the compound was called inactive.

For `COC(=O)CCC(F)(F)C(F)(F)C(F)(F)C(F)(F)F`, the compound was classed as inactive.

As for `OCC(F)(F)C(F)(F)C(F)(F)C(F)F`, the outcome was inactive.

Turning to `NC(=O)C(F)(F)C(F)(F)C(F)(F)C(F)(F)F`, the call was inactive.

For `O=C(O)C(F)(F)C(F)(F)C(F)F`, the result was inactive.

In the case of `FC(F)(F)C(F)(F)CNCC(F)(F)C(F)(F)F`, the compound was classed as inactive.

For `O=C(O)C(F)(F)C(F)(F)C(F)(F)F`, the compound was classed as inactive.

As to `OCC(F)(F)C(F)(F)C(F)(F)F`, the compound was called inactive.

On to `O=P(O)(O)OCCC(F)(F)C(F)(F)C(F)(F)C(F)(F)C(F)(F)C(F)(F)F`, for which the compound was called inactive.

Turning to `N=C(N)C(F)(F)C(F)(F)C(F)(F)C(F)(F)C(F)(F)C(F)(F)C(F)(F)F`, the call was inactive.

A word on the AC50: it is the concentration giving half of the maximal activity seen.

Values taken from PubChem BioAssay (EPA / NIEHS).
